Only some compounds are listed: those with a hit (about 21% of all), similar ones and a draw of the others.
Pf growth 48h = P. falciparum growth inhibition at 48 hours (one generation) | P. falciparum luciferase growth in erythrocytes, 48 h | Potency, µM (highest dose often 28.7 µM), for inactives: at the highest dose activity change, negative = inhibition, hits mostly inhibitors | actives 5.9% (n = 310,000) | AID 504832; note: potency is the fitted concentration of half-maximal effect; % is set by controls: 0 for no effect and ±100 for the full control effect
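In quantitative HTS format, infected erythrocytes bearing luciferase-reporter parasites were treated for a single generation at 37 C. Luminescence after adding detection reagent served as the growth measure.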
NS1 inh = inhibitors of influenza NS1 protein function; Potency, µM (series often up to 46.1 µM), for the others: at the top dose activity, positive = more growth; actives 0.4% (n = 270,000); calls by dose curve; note: potency is the fitted concentration of half-maximal effect; actives are rising curves; nearly all actives have a fitted effect of over 50% in size
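A cell-based growth assay was used: compounds that relieve NS1-induced slow growth of budding yeast raise OD600. Assay medium was yeast nitrogen base with ammonium sulphate and -URA supplement, pH 6.0, with 2% galactose.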
Pf growth 96h = inhibits malaria parasite growth, 96 h | P. falciparum luciferase reporter growth, 96 h | Potency, µM (series often up to 28.7 µM), without a hit: top-dose activity change, negative = inhibition, actives largely listed as inhibitors | actives 6.9% (n = 320,000); note: potency is the fitted concentration of half-maximal effect; % is set by controls: 0 for no effect and ±100 for the full control effect
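Compounds incubated with erythrocytes infected by luciferase-expressing P. falciparum (2% hematocrit, 0.05% parasitemia final) for 96 hours, 37 C in 5% CO2. Growth inhibition scored as decreased luciferase luminescence.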
Cycloheximide cs = counter-screen for Shiga toxin inhibitors: cycloheximide protein synthesis inhibition. max response, %. actives 12% (n = 300,000). cell reporter, cycloheximide protein synthesis inhibition counterscreen; in the data active = max response mostly above about 13%, no sharp cut-off; inactive = mostly below about 14%; note: read at 38.3 µM for the half of the compounds with a filed dose; 0% is about no effect
Giardia FBPA inh = blocks Giardia fructose-bisphosphate aldolase activity; A8B2U2; purified Giardia FBPA; Potency, µM (titrated, usually from 59.6 µM), inactives show at the highest dose activity, negative = inhibition, actives largely listed as inhibitors; actives 0.71% (n = 290,000); note: potency is the fitted concentration of half-maximal effect; % is set by controls: 0 for no effect and ±100 for the full control effect; nearly all actives have a fitted effect of over 55% in size
Target sequence (A8B2U2 whole entry, looked up): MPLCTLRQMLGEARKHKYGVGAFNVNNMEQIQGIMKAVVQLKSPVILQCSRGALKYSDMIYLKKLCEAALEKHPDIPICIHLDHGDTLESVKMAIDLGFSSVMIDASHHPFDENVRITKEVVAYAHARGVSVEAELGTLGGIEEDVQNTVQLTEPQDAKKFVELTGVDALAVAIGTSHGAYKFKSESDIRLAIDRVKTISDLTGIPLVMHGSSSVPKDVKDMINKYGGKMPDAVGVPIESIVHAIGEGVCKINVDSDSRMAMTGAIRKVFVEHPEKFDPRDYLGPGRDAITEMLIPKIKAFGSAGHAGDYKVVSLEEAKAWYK
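Giardia FBPA (40 nM reagent) was preincubated 10 min at RT with compound (up to 57.5 uM final), then substrate plus GAPDH/TPI/NAD/arsenate coupling system with diaphorase/resazurin was added; resorufin fluorescence (525/598 nm) was read after 20 min.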
Shiga inhibitor = blocks Shiga toxin action in Vero cells; actives 9.2% (n = 290,000); inhibition, % at 38.7 µM; Vero cells, Shiga toxin protein synthesis inhibition reporter; in the data active = inhibition mostly above about 28%, no sharp cut-off; inactive = mostly below about 43%; note: 0% is about no effect
* marks the source's active call; other numbers are inactive results; i = inactive; ? = inconclusive; . = no result given; [ ] = remark or other dose. Unless noted, calls come from the whole dose curve; as a rule, active = well fitted curve in the direction sought with a large enough effect; inconclusive = small, poorly fitted or top-dose-only effect, or another doubt; inactive = no such curve, though single readings can be large; an effect the other way counts as inactive or inconclusive.

SMILES	Pf growth 48h	NS1 inh	Pf growth 96h	Cycloheximide cs	Giardia FBPA inh	Shiga inhibitor
CCc1ccc(NC(=S)N(CCN(C)C)C(C)c2ccncc2)cc1 (configuration not stated)	10%	.	?	-3	2%	-2
CN(C)C=NC(=O)c1cc(C(=O)c2ccc(C(C)(C)C)cc2)c[nH]1	i	.	411%	44*	0%	83*
O=C(NCCNC(=O)c1cccnc1)c1ccc(Br)cc1	-27%	1%	44%	-2	13%	11
Cc1cccc(Nc2nc(C)cc(C)n2)c1	?	9%	?	15*	?	24*
CCOC(=O)c1c(C)[nH]c(N=Nc2ccc(OC)cc2)c1C	153%	-49%	151%	35*	-21%	85*
O=C(c1ccc(Cn2cnnn2)cc1)N1CCCC(Nc2ccc(F)c(F)c2)C1 (configuration not stated)	?	1%	5%	-3	.	-5
COc1cc(C2C=C(C34CC5CC(CC(C5)C3)C4)NC(=S)N2)cc(OC)c1OC (configuration not stated)	.	7%	1µM*	2	-1%	-9
c1ccc2c(Nc3nnc(-c4ccncc4)s3)cccc2c1	79%	0%	80%	48*	-6%	34*
CCOc1ccc(NC(=O)CN(C)C(=O)CSCc2cccc(C)c2)cc1OCC	?	.	15µM*	.	.	.
COc1ccc(-c2csc3nc(-c4ccccc4)oc(=O)c23)cc1OC	23%	-2%	?	8	-1%	3
CCC(Sc1nc2ccsc2c(=O)n1-c1ccc(Cl)c(C)c1)C(=O)NCc1ccco1 (configuration not stated)	13µM*	19%	12µM*	25*	2%	44*
Cc1ccc(Cn2c(Cc3ccccc3)nc3ccccc32)cc1	0%	-40%	32%	-4	16%	-24
CN1CCN(C(=O)c2ccc(CNS(=O)(=O)c3ccc(F)c(Cl)c3)cc2)CC1	-3%	6%	?	6	.	-2
CC1CCN(C(=O)C2CCCN(S(=O)(=O)c3ccc4c(c3)CC(C)N4C(=O)C3CC3)C2)CC1 (configuration not stated)	?	-27%	?	-3	5%	1
NC(=O)SCC(=O)Nc1ccc2ncccc2c1	.	9%	.	.	.	.
CC(C)N(CC(N)=O)c1ccc(S(=O)(=O)N2CCCC2)cn1	?	.	-23%	.	.	.
CCCCCN(C(=O)CCC(=O)OCc1ccc(Cl)cc1Cl)c1c(N)n(CCCC)c(=O)[nH]c1=O	?	.	6%	.	.	.
O=C(Cn1nnc2ccccc21)c1ccc(Br)cc1	43%	-2%	48%	35*	3%	48*
O=C(c1ccc(N2CCCC2)c([N+](=O)[O-])c1)N1CCN(CCO)CC1	38%	7%	64%	1	-11%	-5
CCC(=O)NC(Nc1nc(C)cs1)(C(=O)OC)C(F)(F)F (configuration not stated)	26%	6%	-7%	-4	-5%	-17
CC(C)NS(=O)(=O)c1ccc(NC(=O)C(C)Oc2ccc(C(=O)c3ccccc3)cc2)cc1 (configuration not stated)	?	?	2.3µM*	-4	1%	-22
CSc1nc(O)c(C(c2cccc([N+](=O)[O-])c2)c2c(O)nc(SC)[nH]c2=O)c(=O)[nH]1	-6%	?	-4%	-1	15%	-8
O=C1N=C(N2CCCCC2)S/C1=C/C1=Cc2ccccc2OC1	19%	11%	?	37*	-4%	76*
COc1cccc(CNC2CCCCCCC2)c1OC	0%	-8%	-12%	-1	?	-3
CCCCCCCc1ccc(-c2ccc(O)cc2)nc1	?	-66%	6%	31*	-6%	81*
SMILES	Pf growth 48h	NS1 inh	Pf growth 96h	Cycloheximide cs	Giardia FBPA inh	Shiga inhibitor
CCn1cc(/C=N\NC(=O)c2ccc3c(c2)c(C)c(C)n3Cc2ccccc2)c(C)n1	.	20%	10µM*	2	-4%	-7
CCCCCCCNC(=O)C1(CC2CC(c3cccc(Br)c3)=NO2)CCN(C(=O)Cc2ccc(F)cc2)CC1 (configuration not stated)	7.4µM*	.	10µM*	.	.	.
O=C(c1cccc(F)c1)N1CCC2(CCCN(C(c3ccccc3)c3ccccc3)C2)CC1	.	.	.	.	-2%	.
CC(C)C[C@H](NC(=O)[C@H]1O[C@@H]1C(=O)O)C(=O)NCCCCN=C(N)N	.	.	.	-5	5%	-5
Cc1ccc(C(=O)Nc2ccccc2)cc1S(=O)(=O)N1CCN(C)CC1	?	-3%	?	2	7%	3
CN(C)S(=O)(=O)c1ccc(NC(=O)c2cc3ccccc3o2)cc1	-12%	-11%	13µM*	20*	-18%	130*
O=C(c1ccco1)N1CCC2(CC1)CN(C(c1ccccc1)c1ccccc1)C2	.	.	.	.	9%	.
CCOC(=O)c1c(NC(C)=O)sc2c(OCC(O)CN(CC)CC)c(Br)ccc12 (configuration not stated)	-21%	.	7.4µM*	-25	-1%	-28
CC(=O)c1cccc(NC(=O)c2ccc(C)c(S(=O)(=O)N3CCOCC3)c2)c1	?	-19%	2%	1	6%	2
O=C(O)c1ccc2c(c1)C(=O)N([C@H](Cc1ccc3ccccc3c1)C(=O)O)C2=O	-24%	.	16%	-6	23%	12
COc1ccc(S(=O)(=O)N2CCCC(C(=O)NCc3ccco3)C2)cc1OC (configuration not stated)	-4%	25%	17%	-3	11%	-2
O=C(Nc1cccnc1)c1ccc(-c2ccccc2)cc1	117%	.	37%[1.15 µM]	33*	0%	72*
COc1ccc(-c2csc(NCc3ccco3)n2)cc1C	-16%	?	.	24*	-4%	114*
Cc1cc(C(F)(F)F)c(C#N)c(SCC(=O)Nc2nc3cc(Br)ccc3s2)n1	76%	10%	78%	39*	1%	33*
Cc1cc(C)n(-c2ccc(C(=O)Nc3nnc(C4CC4)s3)cc2)n1	17%	-1%	-25%	1	-2%	-1
Cc1ccc(NC(=O)C2CC2C)c(Cl)c1 (configuration not stated)	30%	.	-11%	30*	2%	62
Cc1cc(OC(C)C(=O)NCc2ccccn2)c2c(C)cc(=O)oc2c1 (configuration not stated)	1.7µM*	2%	3.7µM*	-4	7%	8
Cc1ccc(OCC(=O)Nc2ccc(N3CCN(C(=O)c4ccco4)CC3)cc2)cc1C	-16%	5%	35%	-5	3%	22
CC(C)CCNC(=O)CNC(=O)c1cccs1	.	11%	56%	-4	1%	-6
CC1CCCN(C2(O)C(=O)Nc3ccc(Cl)cc32)C1 (configuration not stated)	-4%	-3%	?	1	-6%	10
Cc1ccsc1C(=O)NNC(=S)NC1CCCCC1	7%	15%	9.3µM*	38*	.	37*
CCN(CC)S(=O)(=O)c1cccc(NC(=O)COC(=O)c2cccs2)c1	16%	.	-7%	-3	5%	-4

From PubChem
